The record followed here is PubChem BioAssay (Tox21).

Molecules are shown by their SMILES. Records with an inconclusive call do not appear. A call without a number means that no potency is given here. Activity calls are given as the source filed them. Calls come from the whole dose curve.
Potency is the fitted concentration of half-maximal effect.

The assay in a line: qHTS assay for small molecules that induce genotoxicity in human embryonic kidney cells expressing luciferase-tagged ATAD5 - cell viability (AID 651634). Note: nearly all actives have a fitted effect of over 25% in size. Conditions: HEK293T ATAD5-luc cells viability, CellTiter-Fluor, 15.5 h; series mostly up to 83.3 µM. In a few lines: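 After 15.5 hr incubation with compound at 37C, 5% CO2, HEK293T ATAD5-luciferase cells received CellTiter-Fluor reagent; fluorescence intensity was quantified following 30 min at 37C.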
A general note: qHTS replaces the single test concentration by a dilution series.
Turning to `CC(=O)C(C)=O`, the Potency entry was “inactive”.

Regarding `O=C1[C@@H]2[C@H]3CC[C@H](C3)[C@@H]2C(=O)N1CCCCN1CCN(c2ncccn2)CC1`, the Potency result is “inactive”.

Regarding `O=C(O)CCS`, the Potency entry is “inactive”.

For `COc1ccc(CCN(C)CCCN2CCc3cc(OC)c(OC)cc3CC2=O)cc1OC`, the Potency entry was “inactive”.

For the compound `CCCCCC`, the Potency result was “inactive”.

For `O=C(O)CCC(=O)c1ccc(-c2ccccc2)cc1`, the Potency result is “inactive”.

With `CC1CCCO1` (stereo not drawn), the Potency entry is “inactive”.

Turning to `CSCC[C@H](NC(=O)[C@H](Cc1c[nH]c2ccccc12)NC(=O)CCNC(=O)OC(C)(C)C)C(=O)N[C@@H](CC(=O)O)C(=O)N[C@@H](Cc1ccccc1)C(N)=O`, the Potency entry was “inactive”.

As to `COc1ccc(-c2cc(=S)ss2)cc1`, the Potency entry is “inactive”.

Take `COc1ccc(-n2nc(C(F)F)cc2-c2ccc(S(C)=O)cc2)cc1` (stereo not drawn): the Potency entry was “inactive”.

As to `O=C(Oc1ccccc1)c1ccc2ccccc2c1O`, the Potency result was “inactive”.

On to `SCCc1cnccn1`, for which the Potency entry was “inactive”.

For `CCC(C)(C)C(=O)O`, the Potency result is “inactive”.

Turning to `Cc1cc(CCC(=O)OCCOCCOCCOC(=O)CCc2cc(C)c(O)c(C(C)(C)C)c2)cc(C(C)(C)C)c1O`, the Potency result was “inactive”.

Turning to `CCCCCCCC/C=C\CCCCCCCC(=O)OCCO`, the Potency result is “inactive”.

`COc1ccc2nc(S(=O)Cc3ncc(C)c(OC)c3C)[nH]c2c1` (stereo not drawn): the Potency entry is “inactive”.

Consider `O=C(O)c1ccc(O)cc1O`, for which the Potency result is “inactive”.

For the compound `c1ccc(CNc2ncnc3c2ncn3C2CCCCO2)cc1` (stereo not drawn), the Potency entry is “inactive”.

For `O=C(O)CCC(=O)OC[C@@H](NC(=O)C(Cl)Cl)[C@H](O)c1ccc([N+](=O)[O-])cc1`, the Potency entry is “inactive”.

As for `CC(=O)OCCC(C)CC(C)(C)C` (stereo not drawn), the Potency entry was “inactive”.

Consider `O=C1NC(=O)c2cccc3cccc1c23`, for which the Potency result is “inactive”.

Turning to `CCN(CC)c1ccc(C(=C2C=CC(=[N+](CC)CC)C=C2)c2ccc(S(=O)(=O)O)cc2S(=O)(=O)[O-])cc1`, the Potency is 27.3 µM (active).

For `CCCCC[C@H](O)/C=C/[C@H]1[C@H](O)CC(=O)[C@@H]1C/C=C\CCCC(=O)O`, the Potency entry was “inactive”.

With `CC[C@@H](CO)NCCN[C@@H](CC)CO`, the Potency entry is “inactive”.

Regarding `CCCCOC(=O)CCCCC(=O)OCCCC`, the Potency result was “inactive”.

Regarding `N[C@@H](Cc1cc(I)c(O)c(I)c1)C(=O)O`, the Potency entry was “inactive”.

As to `O=C(O)c1cccc(C[C@@H]2COc3ccc(OCc4nc5cc(F)ccc5s4)cc3[C@@H]2O)c1`, the Potency entry was “inactive”.

For `CN(C)CC/C=C1\c2ccccc2Sc2ccc(Cl)cc21`, the Potency result is “inactive”.

For `CCOC(=O)C(C)O` (stereo not drawn), the Potency entry is “inactive”.

Turning to `Cc1c(C2(c3cc(Br)c(O)c(Br)c3C)OS(=O)(=O)c3ccccc32)cc(Br)c(O)c1Br`, the Potency is 8.38 µM (active).

`CCC(CO)(CO)CO`: the Potency entry is “inactive”.

As for `CCOC(=O)c1ccc(NC(=O)CN2CCCCC2)cc1`, the Potency entry is “inactive”.

With `CCN(Cc1cccc(S(=O)(=O)O)c1)c1ccc(C(=C2C=CC(=[N+](CC)Cc3cccc(S(=O)(=O)O)c3)C=C2)c2ccccc2S(=O)(=O)[O-])cc1`, the Potency is 15.4 µM (active).
